Compound activity: PubChem, National Center for Advancing Translational Sciences (NCATS)
Compounds with a hit are over-represented: about 12% of the library has one in this group of screens.
G9a block – inhibitors of human histone lysine methyltransferase G9a; Q96KQ7; G9a H3K9 monomethylation, AlphaScreen, 2 h; Potency, µM (doses to about 102 µM), for inactives: at the top dose activity, negative = inhibition, hits mostly inhibitors; actives 8.8% (n = 350,000); further: on the % scale 0 is the no-effect control and ±100 the full control effect; nearly all actives have a fitted effect of over 75% in size
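G9a (20 nM) preincubated 15 min RT with compounds, then 500 nM biotinylated H3K9 peptide and 20 uM SAM added; 2 h RT reaction. Monomethyl-H3K9 product detected by AlphaScreen with anti-H3K9me1 antibody, streptavidin donor and anti-rabbit IgG acceptor beads.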
JMJD2A Tudor inh – blocks the human JMJD2A Tudor domain | O75164 | AlphaScreen JMJD2A-Tudor / H3K4me3 peptide binding | Potency, µM (series often up to 114 µM), inactives show top-dose activity change, negative = inhibition, actives largely listed as inhibitors | actives 4.4% (n = 390,000); further: on the % scale 0 is the no-effect control and ±100 the full control effect; nearly all actives have a fitted effect of over 50% in size
Sfp inh – Sfp phosphopantetheinyl transferase inhibition | Potency, µM, without a hit: largest response in the series, negative = inhibition, actives largely listed as inhibitors | Biochemical Sfp PPTase activity, qHTS | actives 3.5% (n = 310,000) | Q9F4F7;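 further: the enzyme is Sfp with the accession as filed and its product quenches rhodamine fluorescence; 0% = enzyme reaction without inhibitor and -100% = no enzyme wells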
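Sfp 15 nM + cpd, 15 min RT; start w/ rhodamine-CoA 5 uM, BHQ-2-YbbR 12.5 uM (final); 50 mM Hepes pH 7.6, 10 mM MgCl2, 0.01% NP-40, 0.01% BSA; read 525/598 nm at 0 and 30 min.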
HP1b binding inh – inhibitors of HP1-beta chromodomain binding to methylated histone tails; P83916; AlphaScreen HP1-beta / biotin-H3K9me3 peptide binding; Potency, µM (top dose mostly 114 µM), without a hit: at the top dose activity change, negative = inhibition, actives largely listed as inhibitors; actives 0.56% (n = 390,000); further: nearly all actives have a fitted effect of over 70% in size
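Compound inhibition of the preformed complex between 50 nM HP1-beta and 50 nM biotinylated H3K9me3 peptide was read by AlphaScreen. Buffer was PBS pH 7.4 with 0.01% Tween-20. Incubations ran 30 min at room temperature, with 10 ug/mL donor/acceptor beads.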
BAZ2B block – blocks human BAZ2B | AlphaScreen BAZ2B-H3K14Ac peptide displacement | actives 4.4% (n = 360,000) | Potency, µM (doses to about 114 µM), without a hit: at the top dose activity change, negative = inhibition, actives largely listed as inhibitors | Q9UIF8; further: on the % scale 0 is the no-effect control and ±100 the full control effect; nearly all actives have a fitted effect of over 60% in size
Target sequence (Q9UIF8 whole entry, looked up): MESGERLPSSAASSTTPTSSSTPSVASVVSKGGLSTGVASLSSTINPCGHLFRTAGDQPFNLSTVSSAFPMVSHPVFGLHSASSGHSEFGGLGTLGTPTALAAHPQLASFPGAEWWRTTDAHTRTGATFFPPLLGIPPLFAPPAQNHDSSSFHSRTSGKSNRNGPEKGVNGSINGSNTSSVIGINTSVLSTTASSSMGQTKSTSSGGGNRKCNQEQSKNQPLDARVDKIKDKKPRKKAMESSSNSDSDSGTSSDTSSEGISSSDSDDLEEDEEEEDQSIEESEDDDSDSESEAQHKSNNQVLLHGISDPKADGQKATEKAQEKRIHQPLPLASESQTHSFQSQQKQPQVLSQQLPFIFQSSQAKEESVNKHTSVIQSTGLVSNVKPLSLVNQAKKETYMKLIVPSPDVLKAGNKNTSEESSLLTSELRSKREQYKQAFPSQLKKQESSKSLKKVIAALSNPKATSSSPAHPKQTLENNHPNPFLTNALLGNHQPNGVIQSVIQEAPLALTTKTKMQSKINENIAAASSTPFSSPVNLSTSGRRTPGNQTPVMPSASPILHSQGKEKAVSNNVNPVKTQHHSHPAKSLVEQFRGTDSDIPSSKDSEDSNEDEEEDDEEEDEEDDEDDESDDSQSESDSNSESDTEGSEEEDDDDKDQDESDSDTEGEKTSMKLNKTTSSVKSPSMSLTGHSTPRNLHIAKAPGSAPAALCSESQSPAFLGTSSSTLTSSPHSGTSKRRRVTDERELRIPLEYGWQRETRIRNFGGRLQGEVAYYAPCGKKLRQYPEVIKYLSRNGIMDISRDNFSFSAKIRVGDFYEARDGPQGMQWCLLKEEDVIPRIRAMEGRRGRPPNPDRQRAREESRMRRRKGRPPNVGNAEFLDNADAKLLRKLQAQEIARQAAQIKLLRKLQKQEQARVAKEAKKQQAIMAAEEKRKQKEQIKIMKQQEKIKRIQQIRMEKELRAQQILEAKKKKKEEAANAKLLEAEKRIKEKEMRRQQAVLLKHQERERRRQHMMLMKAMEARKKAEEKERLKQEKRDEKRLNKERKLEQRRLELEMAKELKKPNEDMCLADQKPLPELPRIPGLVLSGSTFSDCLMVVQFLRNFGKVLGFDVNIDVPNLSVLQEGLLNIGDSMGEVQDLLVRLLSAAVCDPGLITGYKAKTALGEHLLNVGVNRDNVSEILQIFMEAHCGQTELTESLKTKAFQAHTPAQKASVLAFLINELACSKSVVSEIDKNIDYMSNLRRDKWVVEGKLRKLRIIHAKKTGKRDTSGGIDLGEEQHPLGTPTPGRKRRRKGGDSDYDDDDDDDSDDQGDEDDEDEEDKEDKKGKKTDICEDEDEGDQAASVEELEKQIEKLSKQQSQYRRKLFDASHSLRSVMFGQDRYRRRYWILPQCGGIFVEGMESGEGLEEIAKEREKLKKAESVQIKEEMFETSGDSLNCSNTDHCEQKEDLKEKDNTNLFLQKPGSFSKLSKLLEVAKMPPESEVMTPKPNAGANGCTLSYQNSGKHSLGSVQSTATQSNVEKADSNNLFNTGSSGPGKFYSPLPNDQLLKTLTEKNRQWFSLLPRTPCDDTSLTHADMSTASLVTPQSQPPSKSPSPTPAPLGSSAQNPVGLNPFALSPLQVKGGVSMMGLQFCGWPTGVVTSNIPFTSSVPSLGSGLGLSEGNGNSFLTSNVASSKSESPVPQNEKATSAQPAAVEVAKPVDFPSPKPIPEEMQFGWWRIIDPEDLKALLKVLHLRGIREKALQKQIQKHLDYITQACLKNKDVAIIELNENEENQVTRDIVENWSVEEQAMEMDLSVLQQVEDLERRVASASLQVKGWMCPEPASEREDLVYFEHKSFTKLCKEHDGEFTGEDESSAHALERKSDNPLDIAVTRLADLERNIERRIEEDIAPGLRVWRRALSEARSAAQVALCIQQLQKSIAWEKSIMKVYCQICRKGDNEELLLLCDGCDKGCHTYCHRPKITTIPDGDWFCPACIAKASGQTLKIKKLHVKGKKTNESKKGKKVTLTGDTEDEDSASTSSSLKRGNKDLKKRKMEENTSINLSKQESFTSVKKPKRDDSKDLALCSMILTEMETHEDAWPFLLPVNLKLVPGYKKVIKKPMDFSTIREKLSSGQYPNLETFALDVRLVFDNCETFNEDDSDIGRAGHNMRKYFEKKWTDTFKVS
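Complex of BAZ2B and biotin-H3K14Ac (50 nM apiece) forms over 30 min at RT, then faces library compounds up to 110 uM for another 30 min; AlphaScreen beads added, 20 min dark incubation, luminescence read.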
PLK1 PBD inh – PLK1 (human) polo-box domain binding inhibition; Plk1 PBD binding of FITC phosphopeptide, fluorescence polarization; Potency, µM, for inactives: max response, negative = inhibition, most hits filed as inhibitors; actives 2.8% (n = 360,000); P53350; further: series mostly up to about 57 µM; on the % scale 0 is the no-effect control and ±100 the full control effect; nearly all actives have a fitted effect of over 65% in size
* marks the source's active call; other numbers are inactive results; ? = inconclusive; nt = no result given; [ ] = remark or other dose. The call rests on the fitted dose curve; in most records, active means well fitted curve in the direction sought with a large enough effect; inconclusive means small, poorly fitted or top-dose-only effect, or another doubt; inactive means no such curve, though single readings can be large; an effect the other way counts as inactive or inconclusive. Potency means the concentration at half of the fitted maximal effect.

SMILES | G9a block | JMJD2A Tudor inh | Sfp inh | HP1b binding inh | BAZ2B block | PLK1 PBD inh
CO[C@H]1/C=C/O[C@@]2(C)Oc3c(C)c(O)c4c(O)c(c(/C=N/N5CCN(C)CC5)c(O)c4c3C2=O)NC(=O)/C(C)=C\C=C\[C@H](C)[C@H](O)[C@@H](C)[C@@H](O)[C@@H](C)[C@H](OC(C)=O)[C@@H]1C | 20µM* | nt | -24.3% | nt | nt | nt
CCC(C)C(=O)OC1CCC=C2C=CC(C)C(CCC3CC(O)CC(=O)O3)[C@@H]21 (stereo not given in full) | -0.3%[12.7 µM] | nt | 14.5% | nt | nt | nt
Cc1cccc2c1CC(C)(C)N/C2=C\C(N)=O | ? | -14.2%[57.1 µM] | 15.5% | 3.9% | -3.7% | ?
CCOc1ccc(S(=O)(=O)Nc2ccc3c(c2)CCCN3S(=O)(=O)c2ccc(C)cc2)cc1 | ? | -11.6% | nt | -3.6% | 56.2µM* | nt
COc1ccc(S(=O)(=O)/N=C2/C=CC(=O)C(C)=C2C)cc1 | ? | -34.9% | 79.4µM* | ? | -8.1% | 23.8µM*
CCN(CC)CCCNC(=O)c1ccc(N2CCCCC2)c(NS(=O)(=O)c2ccc(C)cc2)c1 | 79.4µM* | -19.1% | ? | 39.6% | ? | -6.9%
O=C(O)CN1CCN(Cc2ccc(F)cc2Cl)C1=O | 25.1µM* | -11.5% | 6.9% | 22.9% | -31.4% | -9.7%
CCOc1ccc(N=Nc2c(=O)[nH]n3c(C)cc(C)nc23)cc1 | 7.08µM* | ? | -11.0% | ? | ? | -2.4%
COC(=O)c1c(NC(=O)/C=C/C(=O)O)sc(C)c1-c1ccc(C(C)C)cc1 | ? | -29.1% | 12.4% | 3.6% | ? | 37.7µM*
O=S(=O)(c1cc(Cl)c(Cl)cc1Cl)N1CCN2CCCC2C1 (stereo not given) | nt | -29.2% | -3.0% | 28.3% | -32.5% | -6.0%
COCCn1c(=O)sc2ccccc2c1=O | 1.5% | 14.1µM* | 7.5% | 3.1% | -0.4% | 2.99µM*
O=C(CCC1CCCN(C(=O)C2CCCC2)C1)NCc1ccc(F)c(F)c1 (stereo not given) | -4.1%[12.7 µM] | -2.8% | 6.3% | 29.5% | -12.4% | -6.0%
CC(=O)C1=C(O)C(=O)N(c2cccc(Br)c2)C1c1ccc(Br)cc1 (stereo not given) | ? | -26.6% | 4.4% | 13.7% | -34.9% | -23.5%
Cc1ccc(NC(=O)Cn2sc3nc(C)cc(C)c3c2=O)c(Cl)c1 | 0.355µM* | 1.58µM* | 2.82µM* | ? | 44.7µM* | 1.5µM*
Cc1cc2ncn(/N=C/c3cc(Br)ccc3O)c2cc1C | 5.2%[59 µM] | nt | 16.2% | nt | -28.1% | nt
COC(=O)c1ccccc1NC(=O)CSc1nc(O)c(-c2ccccc2)c(=O)[nH]1 | -4.1%[59 µM] | -1.9%[57.1 µM] | 18.5% | 40.3% | ? | -10.4%
COc1ccc(CNC(=O)COC(=O)[C@H](Cc2ccccc2)NC(=O)c2cccs2)cc1 | nt | -8.7% | nt | 19.2% | nt | 8.4%
O=C(c1ccccc1)c1nn(-c2ccc(Cl)cc2)c(=O)cc1C(F)(F)F | 8.5% | -25.2%[57.1 µM] | -5.5% | -16.6% | -31.3% | -8.2%
COc1cc(OC)c(C(=O)/C=C/c2ccccc2)c(O)c1O | -16.4%[12.7 µM] | ? | -20.7% | -23.1% | ? | -13.7%
CCc1ccc(-c2nc(CS(=O)CC(=O)NCc3ccccc3)c(C)o2)cc1 (stereo not given) | 28.2µM* | -12.5% | -4.6% | 23.3% | -15.0% | ?
COc1ccc(/C=C2\N=C(C(C)(C)C)OC2=O)c(OC)c1 | -11.3%[59 µM] | -25.7% | 14.0% | 18.0%[57 µM] | -14.8% | 2.2%
CCn1c(SCC(=O)Nc2ccc(N(C)C)cc2)nnc1-c1ccco1 | 39.8µM* | -6.3% | 9.7% | 24.7% | -36.0% | -6.6%
O=C(COc1ccccc1)NCCSCc1ccco1 | -10.3%[59 µM] | ? | -5.1% | -0.7% | ? | -29.4%
NC(=O)CN(C/C=C/c1ccccc1)C/C=C/c1ccccc1 | nt | 20µM* | -29.9% | ? | ? | -13.0%
CCCCN1CCCc2cc(CN(CCCN3CCOCC3)C(=O)Nc3ccc(OCC)cc3)ccc21 | ? | 12.6µM* | nt | ? | -26.3% | nt
SMILES | G9a block | JMJD2A Tudor inh | Sfp inh | HP1b binding inh | BAZ2B block | PLK1 PBD inh
COC(=O)/C(=C/c1c[nH]c2ccccc12)NC(C)=O | 11.5% | 1.3% | 5.8% | 26.5% | -1.9% | -5.8%
CNc1ccccc1 | 9.3%[0.501 µM] | -4.8% | nt | 20.0% | -4.4% | -5.9%
Cc1ccc(Sc2c(C)nn(C(=O)c3ccc(Cl)cc3)c2C)cc1 | 108.4%[59 µM] | 166.8% | nt | 216.7% | 241.6% | nt
O=C(CCSCc1cccc(Cl)c1)NCc1ccc(F)cc1Cl | -34.9%[59 µM] | 19.3% | nt | 23.9% | 53.0% | nt
CC(=O)N1CCc2cc(C(=O)CN3CCN(c4ccccn4)CC3)ccc21 | 20µM* | 1.1% | 50.1µM* | 36.9% | 8.5% | -2.0%
O=C1C(Cl)=C(N2CCOCC2)C(=O)N1c1ccc(Br)cc1 | 44.7µM* | -20.1% | 1.5% | 53.5% | 5.6% | ?
Cc1ccc2c(c1)c1c(c(=O)n(-c3ccccc3C)c(=O)n1CC(=O)NCc1ccccc1)n2C | ? | 11.4% | nt | 54.2% | -15.2% | nt
O=C(N/N=C/c1ccc2ncccc2c1)c1ccco1 | 14.1µM* | 79.4µM* | -1.7% | 1.7% | -15.9% | -11.6%
O=C(Nc1ccc(S(=O)(=O)Nc2cnc3ccccc3n2)cc1)c1ccc(Br)o1 | 44.7µM* | -17.9% | 16.8% | 15.8% | -0.4% | -7.6%
Cc1cc(/C=N/NC(N)=S)c(C)n1-c1cccc(Cl)c1 | 44.7µM* | ? | -2.7% | ? | ? | -7.8%
O=[N+]([O-])c1ccc(-c2nnc3n2CCCCC3)cc1 | 60.0% | -13.4% | 3.8% | -1.6% | -2.4% | -2.5%
CCOC(=O)c1c(S(=O)(=O)NCCCc2ccco2)c(C)n(C)c1C | 44.7µM* | ? | -17.9% | -4.9% | 56.2µM* | -13.1%
O=C(CCc1ccccc1)Nc1ccc(NC(=O)c2ccco2)cc1 | -9.6% | -3.1% | 27.3% | 3.6% | 0.5% | -10.9%
CCc1nc2ccc(C(=O)NCCOc3ccc(OC)cc3)cn2c1N(C)Cc1cccs1 | nt | nt | nt | nt | nt | 0.0%
CCN(CCNC(=O)CC1Oc2ccccc2NC1=O)c1ccccc1 (stereo not given) | 79.4µM* | -26.2% | 3.7% | 18.7% | -24.5% | -8.5%
CCc1ccc(NC(=O)Cn2c(=O)c(-c3ccccc3NC(C)=O)nc3ccccc32)cc1 | 4.8%[59 µM] | -11.6% | nt | 22.4% | 0.8% | nt
COc1cc(C2Nc3ccccc3-c3nnc(SCc4ccc(C)cc4)nc3O2)cc(OC)c1O (stereo not given) | 7.08µM* | ? | nt | 13.3% | ? | nt
Cc1c(NC(=O)c2csc3c2CCCC3)c(=O)n(-c2ccccc2)n1C | -12.7%[59 µM] | -9.0% | 15.9% | -4.2% | -0.8% | -2.6%
